Shown are actives, neighbours in structure and some others; about 2.2% of the full set was active somewhere.
PolyA inhibitor: polyadenylation inhibitors in yeast reporter cells, primary screen, luminescence, S. cerevisiae | S. cerevisiae SKY197-pL101 polyadenylation reporter, beta-gal luminescence; efflux-impaired pdr1/pdr3 knockout yeast; score 100 = 6 SD above DMSO | activity score, % at 12 µM | hit rate 0.02% among 300,000 | AID 1875, 2009;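 active means lowest replicate activity score at least 50, where 100 means six control SD above control mean; inconclusive means lowest score under 50 but half or more replicates reach 50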;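 further: yeast exposed to compound for 9 h at 30 °C; higher score means more reporter readthrough which indicates perturbed polyadenylation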
EBNA-1 inhibitor: EBNA-1 DNA-binding inhibitors, primary screen, biochemical, fluorescence polarization. inhibition, % at 14.8 µM. hit rate 0.34% among 300,000; in the data active means inhibition above about 28%
NALP3 yeast inh: NALP3 inflammasome inhibitors in reconstituted yeast, primary screen, luminescence, uHTS; Yeast reconstituted NLRP3/ASC/caspase-1, beta-gal luminescence, 24 h; inhibition, % at 10 µM; hit rate 0.39% among 330,000;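 active means inhibition of 50% or more; inactive means inhibition below 50%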;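 further: plate controls were induced DMSO wells for no effect and uninduced yeast grown without galactose for full effect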
NALP1 inh: NALP1 inflammasome inhibitors in reconstituted yeast, colorimetric, S. cerevisiae, triplicate retest; hit rate 0.61% among 280,000; S. cerevisiae NALP1/ASC/caspase-1 growth, X-gal OD620, 72 h; inhibition, % at 10 µM; in the data active means inhibition mostly above about 24%, no sharp cut-off; inactive means mostly below about 32%
dFosB act: activators of delta FosB homodimer, primary screen, biochemical, fluorescence polarization, TAMRA-CDK5 oligo, single point; Protein FosB (Mus musculus), P13346; purified delta FosB; percent of positive-control signal above neutral wells; activation, % at 25 µM; hit rate 0.99% among 340,000; AID 493131, 2011;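 active means mean activation above about 17%, with every replicate also reaching it, limit read from the data, passing the limit was not always enough; inconclusive means only one of the two conditions met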
Target sequence (P13346 whole entry, looked up): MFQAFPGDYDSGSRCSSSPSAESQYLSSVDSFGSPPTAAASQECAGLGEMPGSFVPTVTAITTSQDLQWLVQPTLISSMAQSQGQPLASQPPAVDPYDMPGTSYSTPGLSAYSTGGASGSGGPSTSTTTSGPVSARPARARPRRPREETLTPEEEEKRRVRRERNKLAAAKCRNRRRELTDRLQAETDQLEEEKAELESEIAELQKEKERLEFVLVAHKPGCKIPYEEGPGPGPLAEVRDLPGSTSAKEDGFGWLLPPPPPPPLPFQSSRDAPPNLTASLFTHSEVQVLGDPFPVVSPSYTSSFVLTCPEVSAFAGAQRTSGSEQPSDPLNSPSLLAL
ZTA counter: counter-screen for EBNA-1 inhibitors: inhibitors of Epstein-Barr virus ZTA; P03206; ZTA-DNA binding, fluorescence polarization; hit rate 0.15% among 320,000; inhibition, % at 11 µM; in the data active means inhibition above about 33%
Target sequence (P03206 whole entry, looked up): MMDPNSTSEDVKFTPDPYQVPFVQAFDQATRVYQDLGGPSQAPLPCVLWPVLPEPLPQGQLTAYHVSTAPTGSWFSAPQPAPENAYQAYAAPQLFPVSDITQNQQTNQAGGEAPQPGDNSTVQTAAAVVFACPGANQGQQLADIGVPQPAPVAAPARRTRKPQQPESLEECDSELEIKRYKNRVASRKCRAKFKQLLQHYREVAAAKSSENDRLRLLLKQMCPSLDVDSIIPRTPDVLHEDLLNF
NALP3 confirm: NALP3 inhibitors retested in yeast, confirmation, luminescence, single concentration; hit rate 81% among 1,300; shares compounds with NALP3 yeast inh; yeast expressing human NALP3; AID 435006, 2010; inhibition, % at 10 µM; in the data active means inhibition above about 48%
Casp1 ASC ctr: CASP1-PYCARD signaling inhibition in yeast, confirmatory test, counterassay for NLRP3 inhibitor program, one-dose. shares compounds with NALP3 yeast inh. yeast expressing Caspase-1-ASC, luminescence counter screen. inhibition, % at 10 µM. hit rate 66% among 1,000. AID 488784, 2010
NALP3 yeast rt: NALP3 inhibitors in yeast, repeat test, confirmation, luminescence, single concentration, retest | shares compounds with NALP3 yeast inh | yeast expressing human NALP3, luminescence read-out | inhibition, % at 10 µM | hit rate 53% among 1,000 | AID 488794, 2010
* marks the source's active call; other numbers are inactive results; ? = inconclusive; . = no result given. Unless noted, no stated cut-off is given here; in the data, active means inhibition above about 50%; inactive means the rest.

SMILES	PolyA inhibitor	EBNA-1 inhibitor	NALP3 yeast inh	NALP1 inh	dFosB act	ZTA counter	NALP3 confirm	Casp1 ASC ctr	NALP3 yeast rt
CCOC(=O)N1CCN(CC(=O)Nc2nc3ccc(OC)cc3s2)CC1	-16	-5	19	-59	-2	-21	.	.	.
O=S1(=O)Nc2c(ccc3cccnc23)-c2ccccc21	-87	-5	70*	12	-7	-8	86*	98*	91*
Cc1[nH]c2ccccc2c1C(=O)COC(=O)c1ccc([N+](=O)[O-])s1	-90	-3	56*	7	-9	6	78*	85*	87*
C/C(=N\NC(=O)c1ccc(Cl)c(Cl)c1)c1ccccn1	-16	.	53*	7	2	.	80*	.	.
CCN1/C(=C/c2ccc3cc(C)ccc3[n+]2CC)Sc2ccccc21	.	-10	56*	123*	52*	0	68*	100*	99*
CCOc1ccc(S(=O)(=O)Nc2ccc(Cl)cn2)c(C)c1C	-13	5	60*	12	0	-4	77*	64*	50
CC(=O)n1cc([C@@H]2C=C(C(=O)NCc3ccccc3)O[C@H](OCCCCO)C2)c2ccccc21	27	2	89*	-12	-2	7	40	5	23
CCOC(=O)c1cnn(-c2cc(C)cc(C)c2)c1N	-4	4	50	6	3	-10	70*	57*	58*
CCc1c(C)c2cc(Cl)c(O)c(CN3CCCC3)c2oc1=O	4	.	-17	21	-6	.	.	.	.
COc1ccc(N(CC(=O)O)S(=O)(=O)c2ccc(C)cc2)cc1Cl	.	-18	-1	6	2	-10	.	.	.
COc1ccc(-c2cc3nc4n(c(=O)c3s2)CCC4)cc1	0	-2	53*	-2	-26	8	72*	35	36
CN1CCN(C(c2ccc(Br)cc2)c2cc(Cl)c3cccnc3c2O)CC1 (configuration not stated)	-8	-12	57*	-2	29*	-6	37	.	.
CCc1sc(C(=O)N2CCc3ccccc32)cc1C	-13	6	51*	-4	-8	12	34	.	.
CC(Cc1ccccc1)(NC(=O)CN)c1ccccc1 (configuration not stated)	-6	-5	91*	63*	.	5	96*	94*	93*
Cc1nn(Cc2ccccc2)c(C)c1NC(=O)CSc1nc(C2CC2)nc2c1cnn2-c1ccccc1	4	-1	10	26	2	-21	.	.	.
CC(C)N1CCC(=O)NC1=O	.	.	.	.	2	.	.	.	.
CCN(CC(=O)NCc1cccs1)C(=O)c1cc(S(=O)(=O)N2CCCCC2)ccc1Cl	-10	-7	18	.	-8	5	.	.	.
Cc1ccc2oc(C(=O)N3CCCCCC3)c(C)c2c1	-18	4	53*	-13	1	9	62*	59*	52*
CC1Nc2ncnc(N3CCc4ccccc4C3)c2N(Cc2ccc(Cl)cc2)C1=O (configuration not stated)	1	2	12	.	?	0	.	.	.
CCSC1(SCC)N=C(N)C2(C#N)C(c3ccc(F)cc3)C12C#N (configuration not stated)	-7	-12	59*	15	0	-10	50*	65*	47
O=C(c1nnsc1S(=O)(=O)c1ccc(Cl)cc1)N1CCOCC1	20	.	57*	5	-3	.	52*	54*	50*
O=C(CSc1nnc(-c2ccc(O)cc2)o1)Nc1ccccc1Br	8	5	19	-1	-3	-2	.	.	.
CC(=O)Nc1ccc(S(=O)(=O)N2CCN(C(=O)c3ncoc3-c3ccc(F)cc3)CC2)cc1	7	1	7	16	-6	-15	.	.	.
O=C(Nc1ccc(NC(=O)c2cccs2)c(Cl)c1)c1cccs1	33	13	61*	1	-3	-4	84*	64*	60*
CC(C)C(C)NC(=O)CSc1nnc(-c2c[nH]c3ccccc23)o1 (configuration not stated)	-2	0	0	9	-12	4	.	.	.
SMILES	PolyA inhibitor	EBNA-1 inhibitor	NALP3 yeast inh	NALP1 inh	dFosB act	ZTA counter	NALP3 confirm	Casp1 ASC ctr	NALP3 yeast rt
Cc1cccc(N(CC(=O)N/N=C/c2ccc(C(=O)O)cc2)S(=O)(=O)c2ccccc2)c1C	7	6	1	.	.	-6	.	.	.
COc1ccccc1-c1cc(C(=O)NC2CCCC2)no1	-6	13	53*	21	-17	12	50*	50*	49
Cc1ccc(C(=O)c2nocc2C(=O)c2cccs2)cc1	-7	10	55*	25	-5	3	60*	73*	42
CN(C)CCN(C(=O)c1ccc(C(=O)c2ccccc2)cc1)c1nc2cc3c(cc2s1)OCO3	-6	5	16	21	?	-2	.	.	.
Clc1ccccc1Nc1ncnc2c1nnn2Cc1ccccc1	-14	-8	-1	0	-1	-8	.	.	.
Cc1nc2c(F)c(F)c(C(F)(F)F)c(F)c2[nH]1	-4	-12	20	14	2	1	.	.	.
CCC1Oc2ccccc2N(Cc2ccccc2C)C1=O (configuration not stated)	-10	6	-151	-20	0	8	-22	.	.
O=C(COc1ccc(NC(=O)c2cccs2)cc1)c1ccc(F)cc1	17	-5	14	8	-7	0	.	.	.
CCN1CCN(S(=O)(=O)c2ccc(Br)s2)CC1	-1	12	8	9	3	6	.	.	.
CCc1ccc(Nc2n[n+](-c3ccccc3)c(-c3ccc(OCc4ccccc4)cc3)s2)cc1	18	2	17	-5	2	9	.	.	.
CN1CCc2nc3ccc(Cl)cc3c(-c3ccccc3Cl)c2C1	2	-3	57*	41	-5	7	57*	42	41
CC(C)C(NC(=O)c1ccc(C(C)(C)C)cc1)C(=O)Nc1ccc(N2CCOCC2)cc1 (configuration not stated)	.	.	21	.	-1	9	.	.	.
CCCCc1ccc(NC(=S)NCc2ccc(OC)cc2)cc1	-6	-14	50*	-4	-5	15	72*	55*	35
Cc1cccnc1Nc1nc(-c2ccccc2)cs1	-1	-5	38	25	-8	0	.	.	.
O=C1CSC(=S)N1c1cccc(O)c1	-16	.	92*	96*	1	.	93*	99*	96*

Assay outcomes: PubChem BioAssay, several laboratories
